Experiment [1] deals with PRMT1 (protein arginine N-methyltransferase 1). In words: small molecules binding arginine methyltransferase PRMT1 – biochemical, small-molecule microarray, 635 nm fluorescence, primary screen (AID 1088).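 Further: binding of Prmt1 protein to compounds spotted on small-molecule microarray slides.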 To be noted: higher = more signal.
A short description of experiment [2]: growth effects on S. cerevisiae YJM789 – YJM789 clinical isolate, OD600, 24 h, basal, primary screen (AID 1089).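 Further: growth of clinical yeast isolate S. cerevisiae YJM 789 seeded 1000 cells per well; test concentration not given here.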 To be noted: higher = more signal, called active from +8 up or from −8 down.
Experiment [3] can be described thus: S. pombe growth modifiers, basal conditions – strain 972, OD600, 24 h, no modulator, primary screen (AID 1090).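 Further: basal condition with compound alone and no growth modifier present; test concentration not given here.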 To be noted: S. pombe 972 growth, higher = more signal, called active from +8 up or from −8 down.
Experiment [4] in a line: budding yeast growth modifiers under rapamycin – strain BY4716, OD600, 96 h, primary screen (AID 1091). Further: test concentration not given here. To be noted: S. cerevisiae BY4716 + rapamycin, higher = more signal, called active from +8 up or from −8 down.
For experiment [5], the target named is Torsin-1A-interacting protein 2 (Homo sapiens) (UniProt Q8NFQ8). In words: small molecules binding lysate-expressed LULL1 – cell lysate, human LULL1 lysate, 635/667 nm fluorescence, primary screen (AID 1092).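 Further: probe is lysate of COS7 cells overexpressing human LULL1; score merges per-feature 667 nm fluorescence with signal-to-noise.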 To be noted: small-molecule microarray, hLULL1 lysate binding, 635 nm fluorescence; higher = more signal.
Chain of Torsin-1A-interacting protein 2 (Homo sapiens) (Q8NFQ8 whole entry, looked up): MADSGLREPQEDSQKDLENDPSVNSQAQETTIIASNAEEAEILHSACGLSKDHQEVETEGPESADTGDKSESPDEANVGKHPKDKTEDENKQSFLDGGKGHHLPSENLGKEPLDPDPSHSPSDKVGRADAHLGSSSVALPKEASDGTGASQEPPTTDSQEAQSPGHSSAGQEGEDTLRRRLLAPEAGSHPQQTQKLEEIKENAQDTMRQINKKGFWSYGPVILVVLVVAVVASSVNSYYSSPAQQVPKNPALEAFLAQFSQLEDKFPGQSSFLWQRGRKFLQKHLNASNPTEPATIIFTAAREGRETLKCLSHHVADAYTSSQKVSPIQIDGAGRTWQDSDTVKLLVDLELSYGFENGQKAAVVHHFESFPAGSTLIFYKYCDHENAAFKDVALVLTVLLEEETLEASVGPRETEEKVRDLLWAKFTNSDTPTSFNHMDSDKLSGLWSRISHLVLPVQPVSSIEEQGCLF
Experiment [6] in a line: optical density change of DRC41 E. coli – strain DRC41, OD650, 24 h, E. coli filamentation project, primary screen (AID 1093).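 Further: MC1000 strain lacking acrAB efflux and sulA so SOS filamentation is blocked; test concentration not given here.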 To be noted: E. coli DRC41 growth, higher = more signal, called active from +8 up or from −8 down.
A short description of experiment [7]: probe aLefty2 binding to arrayed compounds – biochemical, biotinylated probe, 635/667 nm fluorescence, primary screen (AID 1094).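 Further: score merges spot fluorescence near 667 nm with spot signal-to-noise ratio.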 To be noted: small-molecule microarray, higher = more signal.
Experiment [8] concerns Noggin (protein binding on small-molecule microarray). The experiment can be described thus: small molecules binding Noggin protein – biochemical, 635/667 nm fluorescence, primary screen (AID 1095).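 Further: score merges 667 nm feature fluorescence with signal to noise over triplicate slides.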 To be noted: 635 nm fluorescence, higher = more signal.
The target in experiment [9] is Neurogenic locus notch homolog protein 3 (Homo sapiens) (UniProt Q9UM47). The experiment can be described thus: small molecules binding NOTCH3 protein – biochemical, 635/667 nm fluorescence, primary screen (AID 1096). To be noted: small-molecule microarray, 635 nm fluorescence, higher = more signal.
Chain of Neurogenic locus notch homolog protein 3 (Homo sapiens) (Q9UM47 whole entry, looked up): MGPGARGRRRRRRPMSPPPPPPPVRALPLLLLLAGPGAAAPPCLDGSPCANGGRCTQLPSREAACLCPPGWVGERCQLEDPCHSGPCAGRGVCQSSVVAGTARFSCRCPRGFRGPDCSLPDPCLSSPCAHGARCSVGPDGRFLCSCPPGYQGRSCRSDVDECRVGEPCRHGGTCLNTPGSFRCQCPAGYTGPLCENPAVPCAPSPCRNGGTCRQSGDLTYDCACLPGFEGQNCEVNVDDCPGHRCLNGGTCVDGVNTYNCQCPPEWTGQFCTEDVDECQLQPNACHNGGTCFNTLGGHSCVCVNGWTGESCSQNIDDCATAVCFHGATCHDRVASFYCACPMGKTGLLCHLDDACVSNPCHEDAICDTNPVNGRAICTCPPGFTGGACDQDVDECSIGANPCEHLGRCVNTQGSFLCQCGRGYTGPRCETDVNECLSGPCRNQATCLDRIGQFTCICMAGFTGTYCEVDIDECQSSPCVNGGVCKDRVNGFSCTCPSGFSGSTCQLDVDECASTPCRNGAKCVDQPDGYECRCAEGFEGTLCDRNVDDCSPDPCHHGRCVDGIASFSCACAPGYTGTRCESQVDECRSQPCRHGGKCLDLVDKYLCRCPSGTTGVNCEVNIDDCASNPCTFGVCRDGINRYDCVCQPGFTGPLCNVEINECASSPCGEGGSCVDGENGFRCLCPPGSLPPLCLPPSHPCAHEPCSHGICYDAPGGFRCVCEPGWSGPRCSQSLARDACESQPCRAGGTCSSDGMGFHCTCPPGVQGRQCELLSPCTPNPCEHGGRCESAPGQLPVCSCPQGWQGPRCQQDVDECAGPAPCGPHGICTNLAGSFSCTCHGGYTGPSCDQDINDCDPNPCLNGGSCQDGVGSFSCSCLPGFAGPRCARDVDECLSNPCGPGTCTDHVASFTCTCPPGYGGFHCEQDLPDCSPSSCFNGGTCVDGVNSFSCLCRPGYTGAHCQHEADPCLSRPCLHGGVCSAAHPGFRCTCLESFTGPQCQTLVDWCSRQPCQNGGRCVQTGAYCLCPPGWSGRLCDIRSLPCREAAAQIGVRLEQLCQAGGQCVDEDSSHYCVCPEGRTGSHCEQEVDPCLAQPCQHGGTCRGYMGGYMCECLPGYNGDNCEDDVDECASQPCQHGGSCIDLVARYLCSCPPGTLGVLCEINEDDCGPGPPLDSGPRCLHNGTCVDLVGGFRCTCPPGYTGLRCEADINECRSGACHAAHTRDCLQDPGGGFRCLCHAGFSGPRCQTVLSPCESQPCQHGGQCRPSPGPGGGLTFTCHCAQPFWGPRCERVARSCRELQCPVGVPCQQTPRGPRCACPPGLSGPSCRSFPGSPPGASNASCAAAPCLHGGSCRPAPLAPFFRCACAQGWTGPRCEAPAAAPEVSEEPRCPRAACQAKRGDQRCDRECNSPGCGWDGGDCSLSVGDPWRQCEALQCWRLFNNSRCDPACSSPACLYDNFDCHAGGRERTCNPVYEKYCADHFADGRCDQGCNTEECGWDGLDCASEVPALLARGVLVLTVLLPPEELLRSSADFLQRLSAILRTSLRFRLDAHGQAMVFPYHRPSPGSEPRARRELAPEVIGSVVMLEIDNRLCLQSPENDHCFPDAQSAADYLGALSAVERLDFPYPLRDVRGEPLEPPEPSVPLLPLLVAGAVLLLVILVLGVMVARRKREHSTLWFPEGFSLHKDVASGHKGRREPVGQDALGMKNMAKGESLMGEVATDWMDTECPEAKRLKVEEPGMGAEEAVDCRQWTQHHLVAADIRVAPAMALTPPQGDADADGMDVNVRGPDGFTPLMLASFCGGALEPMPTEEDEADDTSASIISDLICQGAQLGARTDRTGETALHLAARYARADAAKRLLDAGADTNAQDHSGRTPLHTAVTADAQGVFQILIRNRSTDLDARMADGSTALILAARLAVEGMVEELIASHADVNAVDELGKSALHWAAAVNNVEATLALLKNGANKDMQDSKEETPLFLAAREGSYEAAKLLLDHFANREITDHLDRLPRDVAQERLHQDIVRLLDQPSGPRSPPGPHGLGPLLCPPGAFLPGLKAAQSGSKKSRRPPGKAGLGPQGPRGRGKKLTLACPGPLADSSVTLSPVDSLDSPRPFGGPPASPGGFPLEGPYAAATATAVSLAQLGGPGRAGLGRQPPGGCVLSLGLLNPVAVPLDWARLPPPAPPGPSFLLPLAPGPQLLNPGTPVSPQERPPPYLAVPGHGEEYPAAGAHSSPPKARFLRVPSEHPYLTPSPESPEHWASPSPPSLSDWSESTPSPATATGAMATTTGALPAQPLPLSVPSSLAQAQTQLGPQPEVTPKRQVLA
Experiment [10] in a line: probe aEGFR binding to arrayed compounds – biochemical, biotinylated probe, 635/667 nm fluorescence, primary screen (AID 1097).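 Further: probe is a biotinylated anti-EGFR antibody binding compounds printed on slides; score combines fluorescence near 667 nm and signal to noise of each spot.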 To be noted: small-molecule microarray, higher = more signal.
Experiment [11] has as its system Plasmodium falciparum Sir2 (PF13_0152, Sir2A). In words: Plasmodium falciparum Sir2A binding compounds – biochemical, small-molecule microarray, 635 nm fluorescence, primary screen (AID 1098).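 Further: score merges spot fluorescence intensity with its signal-to-noise ratio.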 To be noted: fluorescence 635 nm, higher = more signal.
Experiment [12] can be described thus: probe aDKK1 binding to arrayed compounds – biochemical, biotinylated probe, 635/667 nm fluorescence, primary screen (AID 1099).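 Further: score merges 667nm spot fluorescence with signal to noise across triplicate slides; reference of the scale not given here.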 To be noted: small-molecule microarray, higher = more signal.
The nature of experiment [13]: probe aCHRDL2 binding to arrayed compounds – biochemical, biotinylated probe, 635/667 nm fluorescence, primary screen (AID 1100). To be noted: small-molecule microarray, higher = more signal.
Experiment [14] can be described thus: change in splice reporter luminescence, either direction, cell-based, HEK293, spliceosome inhibition project, primary screen (AID 1101).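 Further: HEK293 cells carrying a splicing-competent luciferase reporter gene; test concentration not given here.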 To be noted: HEK293 splicing luciferase reporter, 24 h, higher = more signal, called active from +8 up or from −8 down.
Experiment [15] concerns the target Fibroblast growth factor 10 (Homo sapiens) (UniProt O15520). In words: compounds binding fibroblast growth factor 10 – biochemical, small-molecule microarray, 635 nm fluorescence, primary screen (AID 1102). To be noted: FGF10 binding, fluorescence 635 nm, higher = more signal.
Experiment [16] has as its system glycogen synthase kinase-3 (GSK3A per assay name; protocol says GSK3B). The experiment can be described thus: compounds binding glycogen synthase kinase-3 – biochemical, small-molecule microarray, 635 nm fluorescence, GSK3A, primary screen (AID 1103). Further: the record names both GSK3A and GSK3B. To be noted: fluorescence 635 nm, higher = more signal.
For experiment [17], the target named is Epidermal growth factor receptor (Homo sapiens) (UniProt P00533). The experiment can be described thus: compounds binding epidermal growth factor receptor – biochemical, small-molecule microarray, 635 nm fluorescence, primary screen (AID 1104).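 Further: score merges 667 nm emission intensity with spot signal to noise over triplicate slides.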 To be noted: EGFR binding, higher = more signal.
Chain of Epidermal growth factor receptor (Homo sapiens) (P00533 whole entry, looked up): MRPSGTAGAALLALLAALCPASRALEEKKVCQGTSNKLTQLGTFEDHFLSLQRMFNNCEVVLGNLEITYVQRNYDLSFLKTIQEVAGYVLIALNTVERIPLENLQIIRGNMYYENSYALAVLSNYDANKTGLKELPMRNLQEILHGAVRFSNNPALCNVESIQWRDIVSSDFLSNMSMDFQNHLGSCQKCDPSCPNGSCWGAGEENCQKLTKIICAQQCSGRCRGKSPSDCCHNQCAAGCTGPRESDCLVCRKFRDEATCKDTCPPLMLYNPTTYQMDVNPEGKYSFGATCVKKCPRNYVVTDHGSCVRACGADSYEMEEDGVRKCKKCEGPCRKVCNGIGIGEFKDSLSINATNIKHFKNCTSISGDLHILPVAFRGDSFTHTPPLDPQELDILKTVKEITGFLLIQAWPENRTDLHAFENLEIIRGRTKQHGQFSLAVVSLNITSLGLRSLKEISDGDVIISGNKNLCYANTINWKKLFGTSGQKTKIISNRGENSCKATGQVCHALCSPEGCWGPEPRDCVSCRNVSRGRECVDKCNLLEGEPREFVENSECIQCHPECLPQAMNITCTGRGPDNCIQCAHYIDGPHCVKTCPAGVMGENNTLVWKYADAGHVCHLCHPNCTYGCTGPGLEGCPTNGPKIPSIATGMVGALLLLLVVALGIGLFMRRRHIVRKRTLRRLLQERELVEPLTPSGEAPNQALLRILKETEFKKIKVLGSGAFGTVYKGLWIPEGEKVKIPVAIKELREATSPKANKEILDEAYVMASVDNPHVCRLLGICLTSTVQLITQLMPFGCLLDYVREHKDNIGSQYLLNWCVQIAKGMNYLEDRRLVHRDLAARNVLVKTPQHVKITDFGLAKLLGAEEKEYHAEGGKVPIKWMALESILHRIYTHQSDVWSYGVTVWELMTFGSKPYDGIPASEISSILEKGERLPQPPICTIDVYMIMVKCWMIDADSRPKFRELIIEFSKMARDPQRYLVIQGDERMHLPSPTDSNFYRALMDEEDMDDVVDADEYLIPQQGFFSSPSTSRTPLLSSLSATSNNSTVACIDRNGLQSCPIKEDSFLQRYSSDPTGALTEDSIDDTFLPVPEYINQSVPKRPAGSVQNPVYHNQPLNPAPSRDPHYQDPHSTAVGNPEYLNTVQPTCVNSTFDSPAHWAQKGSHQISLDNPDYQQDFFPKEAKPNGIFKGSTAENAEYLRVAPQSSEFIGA
Experiment [18] addresses Follistatin-related protein 3 (Homo sapiens) (UniProt O95633). In words: compounds binding follistatin-related protein 3 – biochemical, small-molecule microarray, 635 nm fluorescence, primary screen (AID 1105).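 Further: score merges emission near 667 nm and signal to noise per printed spot across three slides.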 To be noted: FSTL3 binding, higher = more signal.
Experiment [19] addresses Dickkopf-related protein 1 (Homo sapiens) (UniProt O94907). The experiment can be described thus: small molecules binding DKK1 protein – biochemical, small-molecule microarray, 635 nm fluorescence scan, primary screen (AID 1106).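 Further: score merges emission near 667 nm with signal to noise over three replicate slides.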 To be noted: higher = more signal.
Experiment [20] has as its system Inhibin beta A chain (activin A). The experiment can be described thus: small molecules binding activin A – biochemical, small-molecule microarray, 635 nm fluorescence scan, primary screen (AID 1107).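 Further: mouse activin A protein probed at 4.33 µg/mL on printed slides; score merges bound-protein fluorescence near 667 nm with spot signal-to-noise.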 To be noted: INHBA, higher = more signal.

Calls of active or inactive are those of the source.

Chain of Fibroblast growth factor 10 (Homo sapiens) (O15520 whole entry, looked up): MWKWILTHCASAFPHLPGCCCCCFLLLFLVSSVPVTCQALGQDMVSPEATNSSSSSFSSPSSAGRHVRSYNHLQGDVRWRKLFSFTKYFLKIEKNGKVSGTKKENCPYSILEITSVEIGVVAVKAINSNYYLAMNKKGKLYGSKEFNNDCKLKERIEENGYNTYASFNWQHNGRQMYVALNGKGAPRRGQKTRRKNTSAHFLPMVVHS
Chain of Follistatin-related protein 3 (Homo sapiens) (O95633 whole entry, looked up): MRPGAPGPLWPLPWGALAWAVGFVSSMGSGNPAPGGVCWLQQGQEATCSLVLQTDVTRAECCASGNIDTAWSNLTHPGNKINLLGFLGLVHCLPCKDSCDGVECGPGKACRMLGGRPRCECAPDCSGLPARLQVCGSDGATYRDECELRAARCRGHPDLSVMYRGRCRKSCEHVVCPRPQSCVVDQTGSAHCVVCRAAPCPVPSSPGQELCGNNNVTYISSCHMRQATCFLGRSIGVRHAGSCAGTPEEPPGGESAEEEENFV
Chain of Dickkopf-related protein 1 (Homo sapiens) (O94907 whole entry, looked up): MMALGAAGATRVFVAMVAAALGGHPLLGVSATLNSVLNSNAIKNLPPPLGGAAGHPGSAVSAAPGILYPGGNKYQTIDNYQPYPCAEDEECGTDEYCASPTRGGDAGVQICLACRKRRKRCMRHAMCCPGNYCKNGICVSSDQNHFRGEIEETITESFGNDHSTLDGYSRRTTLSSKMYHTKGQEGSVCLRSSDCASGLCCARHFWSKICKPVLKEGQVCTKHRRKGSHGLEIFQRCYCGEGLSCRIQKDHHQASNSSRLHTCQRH

For `CC[C@@H](c1ccccc1)n1c(=O)n2n(c1=O)[C@H]1[C@H](O)[C@@H]3O[C@@H]3C(=NOC[C@@H](O)COCc3ccco3)[C@H]1CC2`, the composite z-score was -0.862 in experiment [1]; -1.1 in [5]; -0.215 in experiment [7]; 0.0447 in experiment [8]; -0.979 in experiment [9]; -0.185 in [10]. Also, the composite z-score was 1.27 in experiment [11]; -0.455 in experiment [12]; -0.773 in experiment [13]; 0.145 in [15]; -0.693 in experiment [16]; -0.264 in experiment [17]. Moreover, the composite z-score is -0.378 in [18], 0.239 in [19] and 1.09 in [20]. In addition, the z-score in [2] is -0.697 (inactive); in [3] it was -0.552 (inactive); in experiment [4] it was -0.624 (inactive); in experiment [6], 0.568 (inactive); in experiment [14], 3.16 (inactive).
For the compound `CCOC(=O)[C@H](Cc1ccccc1)NC(=O)CCC1CC(OC(=O)NCc2ccc3c(c2)OCO3)CC2(CCCC(COC(=O)NCCc3ccccc3OC)O2)O1` (stereo not given in full), the composite z-score in experiment [1] is 1.49; in experiment [5], 2.67; in experiment [7] it was -0.112; in experiment [8] it was 0.679; in experiment [9], 1.08; in experiment [10] it was 0.0287. In addition, the composite z-score in experiment [11] was 0.604; in experiment [12] it was -0.0864; in [13], -0.465; in experiment [15] it was 0.977; in experiment [16], 1.23; in [17], 0.539. The figures for the composite z-score in experiment [18], in experiment [19] and in experiment [20] were 1.35, 0.759 and 0.0493, respectively. In addition, the z-score was 0.163 (inactive) in [2]; 1.07 (inactive) in [3]; 1.52 (inactive) in [4]; -0.324 (inactive) in experiment [6]; 0.222 (inactive) in experiment [14].
Consider `COc1ccc(COC(=O)NN=C2C[C@@H](O)[C@@H](O)[C@@H]3[C@@H]4C(=O)N(c5ccc(F)cc5F)C(=O)[C@@H]4CC[C@H]23)cc1`, for which the composite z-score in experiment [1] was 0.0093; in [5] it was 0.142; in experiment [7] it was 0.469; in [8], -0.186; in [9], -0.425; in experiment [10], -0.171. Besides, the composite z-score was 0.299 in experiment [11]; 0.939 in experiment [12]; 1.22 in [13]; 0.0785 in experiment [15]; -0.258 in experiment [16]; -1.2 in experiment [17]. In addition, the results for the composite z-score in experiment [18], in [19] and in [20] were -0.496, -1.13 and -0.009, respectively. Besides, the z-score in experiment [2] was 0.201 (inactive); in experiment [3], -4.12 (inactive); in [4], -0.971 (inactive); in [6] it was 0.0412 (inactive); in experiment [14], -0.531 (inactive).
Regarding `O=C(NN=C1C[C@@H](O)[C@@H](O)[C@@H]2[C@@H]3C(=O)N(C[C@@H]4CCCO4)C(=O)[C@@H]3CC[C@@H]12)OCc1ccccc1`, the composite z-score in experiment [1] is 1.04; in experiment [5], -0.0366; in experiment [7], -0.27; in [8] it was 0.907; in experiment [9] it was 0.208; in [10] it was -0.0947. Besides, the composite z-score in experiment [11] is 0.789; in experiment [12], -0.32; in experiment [13], -0.916; in experiment [15], 0.127; in [16], 1.09; in experiment [17] it was 0.509. Also, the composite z-score in experiment [18] was found to be 0.0972; in experiment [19], 0.486; in [20] it was 0.781. Further, the z-score is -1.74 (inactive) in experiment [2]; -0.199 (inactive) in experiment [3]; -0.655 (inactive) in experiment [4]; -0.202 (inactive) in [6]; -1.03 (inactive) in experiment [14].
Consider `CCOC(=O)[C@H](CC(C)C)NC(=O)CCC1CC(OC(=O)NCCc2ccc(F)cc2)CC2(CCCC(COC(=O)NCCc3ccc(Cl)cc3)O2)O1` (stereo not given in full), for which the composite z-score in [1] is 1.26; in experiment [5] it was 1.97; in [7] it was -0.0021; in experiment [8], 0.948; in experiment [9], 0.773; in experiment [10], -0.123. Moreover, the composite z-score in experiment [11] was 0.654; in experiment [12], -0.26; in experiment [13], -0.681; in experiment [15], 0.675; in experiment [16], 0.46; in experiment [17] it was 0.517. Besides, the composite z-score in experiment [18] was 0.79; in experiment [19], 0.483; in [20], -1.71. The z-score in experiment [2] is -0.623 (inactive); in [3], 0.485 (inactive); in experiment [4] it was -0.518 (inactive); in experiment [6] it was -0.296 (inactive); in [14] it was 0.0483 (inactive).

Values taken from PubChem BioAssay.
